High-throughput results deposited in PubChem BioAssay by National Center for Advancing Translational Sciences (NCATS).
HEK293 cAMP ctrl – qHTS Assay for Agonists of the Thyroid Stimulating Hormone Receptor: Activators of Intracellular cAMP Concentrations in Parental HEK 293; actives 2.5% (n = 73,000); Potency, µM (series often up to 57.1 µM), usual class: activators; AID 938, 2007; parental HEK293 CNG cAMP sensor, membrane potential fluorescence; also: nearly all actives have a fitted effect of over 55% in size
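Counterscreen for endogenous-receptor signalling: CNG-channel HEK 293 cells report cAMP rise by membrane depolarization. After 60 min dye equilibration with 100 uM RO 20-1724, compounds incubated 30 min before bottom-read fluorescence at 590 nm.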
TsaE inh – qHTS Assay for Inhibitors of YjeE | tRNA threonylcarbamoyladenosine biosynthesis protein TsaE (Escherichia coli (strain … | purified YjeE enzyme, qHTS inhibition assay | Potency, µM | actives 0.05% (n = 71,000) | AID 605, 2007
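Purified YjeE (10 uM) with BODIPY Texas Red-labeled ADP probe (2 uM); compounds pin-transferred, 15 min at room temperature. Binding inhibition read as decreased fluorescence polarization; ADP titration as control.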
BRCT inh green – qHTS Assay for Inhibitors of BRCT-Phosphoprotein Interaction (Green Fluorophore). Breast cancer type 1 susceptibility protein (Homo sapiens), P38398. BRCA1 BRCT-phosphopeptide binding, green fluorescence polarization. Potency, µM (titrated, usually from 76.9 µM), usual class: inhibitors. actives 0.05% (n = 75,000)
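Fluorescence polarization: His-tagged BRCT (~35 kDa BRCA1 C-terminus, 250 nM) bound to 100 nM fluorescein-labeled phosphorylated 10-aa BACH1 peptide, pH 7.3 phosphate buffer with DTT and Tween 20. Compounds incubated 12 min at room temperature; inhibition read as lowered polarization.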
BRCT PPI red – qHTS Assay for Inhibitors of BRCT-Phosphoprotein Interaction (Red Fluorophore). AID 892, 2007. Breast cancer type 1 susceptibility protein (Homo sapiens), P38398. BRCT-phosphopeptide binding, red fluorescence polarization. actives 0.03% (n = 75,000). Potency, µM (top dose mostly 76.9 µM), most hits filed as inhibitors
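Rhodamine-labelled pBACH1 10-mer (100 nM) bound to BRCT domain (100 nM) at pH 7.3; compounds incubated 12 min room temperature, polarization read. Free peptide defines full inhibition; unlabelled decapeptide titrated as control.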
TSHR ag – qHTS Assay for Agonists of the Thyroid Stimulating Hormone Receptor; AID 926, 2007; actives 0.48% (n = 73,000); HEK293-CNG-TSHR cells (CNG channel as cAMP sensor), membrane potential dye, cAMP; Potency, µM (series often up to 57.1 µM), usual class: activators; active = well fitted activation curve with a large enough effect in the main read-out, with a control signal flat, not every such curve was filed as active; inconclusive = small, poorly fitted or top-dose-only effect, or a change in a side signal; inactive = no such curve, though single readings can be large or run the other way; reference of the percent scale not stated here;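 also: the control signal comes from parental cells without the receptor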
Target sequence (P16473 whole entry, looked up): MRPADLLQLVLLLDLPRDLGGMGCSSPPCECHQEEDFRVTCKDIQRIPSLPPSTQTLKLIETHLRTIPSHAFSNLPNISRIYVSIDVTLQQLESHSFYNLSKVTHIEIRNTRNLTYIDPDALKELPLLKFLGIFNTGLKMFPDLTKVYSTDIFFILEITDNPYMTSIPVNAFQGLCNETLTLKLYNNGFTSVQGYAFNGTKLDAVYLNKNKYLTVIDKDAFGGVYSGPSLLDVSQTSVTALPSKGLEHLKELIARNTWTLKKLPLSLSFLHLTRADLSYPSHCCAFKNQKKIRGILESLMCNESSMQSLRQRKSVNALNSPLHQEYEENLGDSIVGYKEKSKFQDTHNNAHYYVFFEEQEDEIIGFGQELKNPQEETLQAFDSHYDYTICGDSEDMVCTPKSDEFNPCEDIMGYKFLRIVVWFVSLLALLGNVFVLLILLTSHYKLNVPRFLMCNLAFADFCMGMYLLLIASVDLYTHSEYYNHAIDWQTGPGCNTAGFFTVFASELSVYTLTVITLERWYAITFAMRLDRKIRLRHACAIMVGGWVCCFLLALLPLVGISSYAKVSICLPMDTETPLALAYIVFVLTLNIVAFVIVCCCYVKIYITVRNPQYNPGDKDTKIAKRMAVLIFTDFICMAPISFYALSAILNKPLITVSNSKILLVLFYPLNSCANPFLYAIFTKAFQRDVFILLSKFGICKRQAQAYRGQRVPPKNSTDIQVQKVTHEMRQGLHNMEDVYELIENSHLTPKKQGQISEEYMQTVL
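HEK 293 cells stably expressing TSHR and a modified CNG channel, with CNG-only parental cells as counterscreen, were preloaded 60 min at room temperature with membrane potential dye containing 100 uM RO 20-1724. Compound exposure was 30 min, and depolarization was read as fluorescence at 590 nm.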
Hsp90 Hop PPI – qHTS Assay for Disrupters of an Hsp90 Co-Chaperone Interaction; AlphaScreen TPR2A-His6 binding biotin-Hsp90 C-terminal peptide; Potency, µM (series often up to 57 µM); actives 0.44% (n = 71,000); active = well fitted curve in either direction with a large enough effect; inconclusive = small, poorly fitted or top-dose-only effect, or another doubt
Of the large screens only hits and unclear results are named; the others gave an inactive call. Shown are actives, neighbours in structure and some others; about 3.3% of the full set was active somewhere. Unless noted, calls follow the shape of the dose curve; as a rule, active = well fitted curve in the direction sought with a large enough effect; inconclusive = small, poorly fitted or top-dose-only effect, or another doubt; inactive = no such curve, though single readings can be large; an effect the other way counts as inactive or inconclusive.

CCOC(=O)c1cc2sccc2n1CC(=O)N1CCc2ccccc21	HEK293 cAMP ctrl 15.8µM, TSHR ag inconclusive
O=C(NCC(=O)N(Cc1cccs1)C(C(=O)NC1CCCC1)c1ccncc1)c1ccco1 (configuration not stated)	none
CC/C=C\CC[C@H](OC(=O)c1ccc(Br)cc1)C1=CCCCC1=O	none (no result: TsaE inh, Hsp90 Hop PPI)
CC1(C)CC2CC(C)(CN2C(=O)COC(=O)c2ccc(Cl)cc2N)C1 (configuration not stated)	HEK293 cAMP ctrl 25.1µM, TSHR ag inconclusive
CN(C)c1ncc2nc(-c3ccc(Cl)cc3)c(=O)n(Cc3ccc(F)cc3)c2n1	none
COc1cccc(Cn2c(-c3nonc3N)nc3ccccc32)c1	HEK293 cAMP ctrl 25.1µM, TSHR ag inconclusive
CNC[C@H](O)c1ccc(O)c(O)c1	none (no result: HEK293 cAMP ctrl, TSHR ag)
OC[C@@H]1O[C@@H](n2cnc3c(N[C@@H]4C[C@@H]5CC[C@H]4C5)ncnc32)[C@@H](O)[C@H]1O	none
Cc1nnc(S(=O)(=O)c2ccc(N=Nc3c(N)nc(N)nc3N)cc2)s1	none
O=C(c1cccc(F)c1)N1CCC[C@@]2(CCN(Cc3nccs3)C2)C1	none
N#Cc1nc(COc2ccc(Br)cc2)oc1N1CCCCCC1	HEK293 cAMP ctrl 25.1µM, TSHR ag inconclusive, Hsp90 Hop PPI inconclusive
CCCC[C@H]1C[C@@H]1[C@@H]1N(P(=O)(c2ccccc2)c2ccccc2)[C@](CO)(c2ccccc2)CC12CC2	HEK293 cAMP ctrl inconclusive, TSHR ag inconclusive
CSC(N)=NCCC[C@@H](N)C(=O)O	none
C=CCn1c(SCC(=O)NCc2ccc3c(c2)OCO3)nnc1C1CCCCC1	HEK293 cAMP ctrl 25µM, TSHR ag inconclusive
COc1ccc(S(=O)(=O)Cc2ccc(C(=O)N3CCN(c4ccc(Cl)cc4)CC3)o2)cc1	TSHR ag 20µM
COc1ccc(C(=O)N2CCC[C@@]3(CCN(c4ccccc4)C3)C2)cc1	HEK293 cAMP ctrl 13µM, TSHR ag inconclusive
O=C(c1ccncc1)N1CCC[C@@]2(CCN(C(c3ccccc3)c3ccccc3)C2)C1	HEK293 cAMP ctrl 4µM, TSHR ag inconclusive
O=C(O)CC[P+](c1ccccc1)(c1ccccc1)c1ccccc1	HEK293 cAMP ctrl 3.2µM, TSHR ag inconclusive
COc1ccc(CNc2ccnc(-c3ccc(N(C)C)cc3)n2)c(OC)c1	none
CCOc1ccc(-c2nnc(-c3snc(-c4ccc(F)cc4)c3N=CN(C)C)o2)cc1	HEK293 cAMP ctrl 15.8µM, TSHR ag inconclusive
CCc1nnc(NC(=O)CSc2nnc(-c3ccccc3O)n2-c2ccc(C)cc2C)s1	HEK293 cAMP ctrl 20µM, TSHR ag inconclusive
COc1ccc(N2CCN(c3oc(COc4ccccc4)nc3C#N)CC2)cc1	HEK293 cAMP ctrl 0.794µM, TSHR ag inconclusive, Hsp90 Hop PPI 12.6µM
CN(C)c1ncc2nc(-c3ccccc3)c(=O)n(Cc3ccc(F)cc3)c2n1	HEK293 cAMP ctrl 5.01µM, TSHR ag inconclusive
C=C1C(=O)O[C@H]2C[C@@]3(C)CCCC(=C)[C@@H]3C[C@H]12	none (no result: BRCT inh green, BRCT PPI red)
COc1ccc2cc(CN(Cc3ccco3)C(c3nnnn3C3CCCCC3)C(C)C)c(=O)[nH]c2c1 (configuration not stated)	HEK293 cAMP ctrl inconclusive, TSHR ag inconclusive
Cc1c2ccccc2c(C)c2c1ccc1ccccc12	HEK293 cAMP ctrl inconclusive, TSHR ag inconclusive, Hsp90 Hop PPI 31.6µM
Cc1cc(C)nc(SCc2nnc(SCc3ccccc3Cl)o2)n1	HEK293 cAMP ctrl 20µM, TSHR ag inconclusive, Hsp90 Hop PPI inconclusive
COc1ccc(-c2nnc(SCC(=O)c3cc(C)n(Cc4cccs4)c3C)o2)cc1	HEK293 cAMP ctrl inconclusive, TSHR ag inconclusive
Cc1cc(=O)oc2cc(O)c(O)cc12	none (no result: HEK293 cAMP ctrl, TsaE inh, TSHR ag, Hsp90 Hop PPI)
CCCC(c1nnnn1C(C)(C)CC)N1CCN(C2CCCC2)CC1 (configuration not stated)	HEK293 cAMP ctrl 1µM, TSHR ag inconclusive
CC[C@H](NC(C)C)[C@H](O)c1ccc(O)c(O)c1	HEK293 cAMP ctrl 0.251µM, TSHR ag inconclusive
CC(=O)c1cc2c(cc1NC(=O)CN1CCN(c3cccc(C(F)(F)F)c3)CC1)OCO2	HEK293 cAMP ctrl 15.8µM, TSHR ag inconclusive
Fc1ccc(Nc2ncncc2-c2ccoc2)cc1	none
Oc1ccc(CN2CCCc3ccccc32)c2cccnc12	Hsp90 Hop PPI 3.2µM
COc1ccc(OC2C=CC(C#Cc3ccccc3)OC2CO)cc1 (configuration not stated)	none (no result: TsaE inh, Hsp90 Hop PPI)
CCOCC(=O)Nc1c(C(=O)Nc2ccccc2OC)oc2ccccc12	HEK293 cAMP ctrl 25µM, TSHR ag inconclusive
Cc1nc2cnc(N(C)C)nc2n(CCC#N)c1=O	none
COc1ccc(OC)c([C@H]2Nc3ccccc3NC3=C2C(=O)CC(C)(C)C3)c1Br	none (no result: BRCT inh green, BRCT PPI red)
CCC(=O)N[C@@H]1Cc2ccccc2[C@@H](c2ccccc2)C1	HEK293 cAMP ctrl 20µM, TSHR ag inconclusive
COc1ccc(-c2nc3cnc(N(C)C)nc3n(CCc3ccccc3)c2=O)cc1	Hsp90 Hop PPI 0.631µM
COc1ccc(Cn2nnnc2CN(Cc2cc3ccc(C)cc3[nH]c2=O)C2CCCC2)cc1	HEK293 cAMP ctrl inconclusive, TSHR ag inconclusive
O=C1CCc2cc(OCCCCc3nnnn3C3CCCCC3)ccc2N1	HEK293 cAMP ctrl inconclusive, TSHR ag 25µM
C[C@](O)(c1ccccc1)c1nccc2ccccc12	none (no result: TSHR ag)
O=C1CC(N2CCN(c3ccccc3Cl)CC2)C(=O)N1c1ccccc1 (configuration not stated)	none
CC(O)CCCCCCC/C=C/C=C/C(N)=O (configuration not stated)	none (no result: TsaE inh, Hsp90 Hop PPI)
Cc1ccnc(N2CCC(C(=O)Nc3ccc(Oc4ccccc4)cc3)CC2)n1	none
COc1ccc([C@@H]2CC(=O)c3c(O)cc(O[C@@H]4O[C@@H](CO[C@@H]5O[C@@H](C)[C@@H](O)[C@@H](O)[C@H]5O)[C@@H](O)[C@@H](O)[C@H]4O)cc3O2)cc1O	none (no result: BRCT inh green, BRCT PPI red)
COc1cc(NC(=O)Cc2ccc(Cl)cc2)ccc1NC(=O)c1ccco1	none
COc1ccc(C(=O)c2coc3ccc(O)c(CN(C)C)c23)cc1	HEK293 cAMP ctrl 31.6µM, TSHR ag inconclusive
O=C(O)CC(c1ccccc1)c1ccccc1	none
CCOc1ccc(-c2nn3c(-c4ccc(F)cc4)nnc3s2)cc1	none (no result: TSHR ag)
Nc1nc(Cl)nc2c1ncn2[C@@H]1O[C@@H](COP(=O)(O)OP(=O)(O)OP(=O)(O)O)[C@@H](O)[C@H]1O	none (no result: TSHR ag)
COc1ccc(-c2nc3cncnc3n(-c3ccccc3)c2=O)cc1	none
CC1(C)N=C(N)N=C(N)N1c1cccc(OCc2cccc([N+](=O)[O-])c2)c1	none
